Tgondii IFNg: T. gondii growth inhibition under IFN-gamma; AID 1259416; Toxoplasma gondii growth in IFN-gamma-treated host cells; active compounds read low; activity change, negative = inhibition, % (test concentration not listed); 69,000 compounds, 3.8% hits; in the data active means activity change below about -70%, passing the limit was not always enough;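 further: host cells are HeLa cells infected with Toxoplasma gondii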
Hits are given with their value; – = inactive. Many of the other results were omitted from the sample, so hits are more common in it than they were.

SMILES	Tgondii IFNg
Cc1cccc(S(=O)(=O)N2CCc3nc(-c4ccccc4)sc3C2)c1	–
O=C(Nc1ccccc1F)c1c(O)c2cccnc2n(-c2cccc(F)c2)c1=O	–
CNc1cc(-c2ccc(CN)cn2)c2cc[nH]c2n1	–
COc1ccc(C(=O)N2c3cc4c(cc3C(C)=CC2(C)C)OCO4)cc1	–
Cc1nc(C(C)C)cc(N(C)CC(C)N2CCOCC2)n1 (configuration not stated)	–
Cc1nn(-c2ccccc2)c(C)c1C(N)=O	–
C[C@@H]1CN([C@@H](C)CO)C(=O)c2ccccc2-c2ccccc2CO[C@@H]1CN(C)C(=O)Nc1ccc(-c2ccccc2)cc1	–
Cc1ccsc1C(C(=O)NC(C)(C)C)N(Cc1cccnc1)C(=O)c1csnn1 (configuration not stated)	–
CCN1CCc2onc(CNc3ncccn3)c2C1	–
CCc1ccc2nc(N3CC(O)C3)cc(C)c2c1	–
CS(=O)(=O)N1CCN(C2CCOCC2)CC(C(=O)O)C1 (configuration not stated)	-100
Cn1cccc1C(=O)N1CCCC2(COCCN(c3cccc(F)c3)C2)C1 (configuration not stated)	–
Cc1cc(C)c(S(=O)(=O)NCCc2sc(-c3cccc(F)c3)nc2C)cc1C	–
O=C(c1ccc2c(c1)OCO2)N1CCc2c([nH]c3ccccc23)C1c1ccccc1 (configuration not stated)	-97.9
CC1OCc2cc(=O)n(C(C)C(=O)Nc3ccc(F)c(Cl)c3)nc21 (configuration not stated)	–
COc1ccc(Cl)cc1S(=O)(=O)N1CCc2nc(-c3ccc(C)cc3)sc2C1	–
COc1ccc(C(=O)NCCc2sc(-c3ccc(OC)cc3)nc2C)cc1	–
O=C(NCCc1cnc[nH]1)c1nc(Nc2ccc(F)cc2)c2ccccc2n1	–
Cc1nc2nnc3ccc(C(=O)N(C)Cc4ccccn4)cc3c2n1Cc1ccccc1	-109
COC(=O)c1c(NC(C)c2ccccc2)c2cccc(Cl)c2[nH]c1=O (configuration not stated)	–
CCOc1ccc2c(c1)c(C(=O)NC(C)(C)CN1CCCCC1)c(C)n2C	–
O=C(CC1CCCC1)N1CCC2(CC1)Nc1ccc(Cl)cc1-n1cccc12	–
Cc1cc(CSc2nc3ccccc3[nH]2)c(C)cc1CSc1nc2ccccc2[nH]1	-96
Nc1nnc(CSCc2ccc(Cl)cc2Cl)s1	–
Cc1c(S(=O)(=O)NCc2cc(=O)[nH]c(N3CCC(C)CC3)n2)cnn1C	–
SMILES	Tgondii IFNg
COCCNC(=O)C1CN(Cc2c(C)noc2C)Cc2ccnn2C1 (configuration not stated)	–
COc1ccc2cc(C(=O)NC(C)c3ccc(N4CCOCC4)cc3)c(C)nc2c1 (configuration not stated)	–
COc1cccc2cc(C(=O)N3CCCC(c4nc5ccccc5n4C)C3)c(C)nc12 (configuration not stated)	–
CO[C@H]1CCN(C(=O)c2cc(C3CC3)on2)C[C@@H]1Cc1ccccc1	–
CCOc1ccccc1-c1noc(-c2nnn(Cc3nc(-c4ccc(OC)cc4)oc3C)c2C)n1	–
CNC(=O)[C@@H](NC(=O)[C@H](CC(C)C)[C@H](O)C(=O)NO)C(C)(C)C	–
O=C(Cc1cccs1)N1CCc2c([nH]c3ccccc23)C1c1ccc(Cl)cc1 (configuration not stated)	-118
Cc1scc(C(=O)NCC2CCC(c3ncc(Cl)cc3-c3ccncc3)CC2)c1C (configuration not stated)	-88
Cc1ccc2c(Br)cc(Br)c(OC(=O)c3ccccc3)c2n1	-85.1
Cc1ccc(NC(=O)N2CCC(c3nc(C(=O)N(C)C)c(C)o3)CC2)c(C)c1	–
CCNC(=O)c1nc(Nc2ccccc2)c2ccccc2n1	–
COc1ccc(OC)c(S(=O)(=O)NCc2nc(-c3ccc(C)cc3)oc2C)c1	-87
COc1cccc(-c2nc3c(s2)CN(C(=O)Nc2ccc(Br)cc2)CC3)c1	–
COc1ccc(CC2(CO)CCN(c3ncnc4c3CCC4)CC2)cc1	–
O=C(CCCC(=O)NCc1cccs1)NCc1cccs1	–
CC(C)(C)NC(=O)[C@@H]1CCCC[C@@H]1C(=O)NCCN1CCOC1=O	–
C=C(C)COc1ccccc1C(=O)NCC1CC(=O)N(C2CC2)C1 (configuration not stated)	–
Cc1cnn(Cc2nc(-c3ccc(NC(=O)c4ccccc4C(F)(F)F)cc3)oc2C)c1	-87.9
Cc1ccc(NC(=O)c2ccc3ccc(N4CCN(C)CC4)n3c2)cc1C	-73.0
C=CCOC1C2CCC1N(CCN(CC)CC)CCO2 (configuration not stated)	–
Cc1nc(-c2ccccc2)sc1CCNC(=O)c1ccc(Cl)cc1	–
COc1cc(NC(=O)Cn2ncc3c(N4CCC(C)CC4)ncnc32)cc(OC)c1OC	–
CCOc1ccccc1NS(=O)(=O)c1cc2c3c(c1)CCC(=O)N3CCC2	–
Cc1cc(-c2csc(NC(=O)c3cnc4sc(C)cn4c3=O)n2)c(C)s1	–
Cc1ccc(N2CC3(CCN(C(=O)Cc4ccc(F)cc4)C3)CC2=O)cc1 (configuration not stated)	-113.1
SMILES	Tgondii IFNg
Cc1cccc(-c2noc(-c3nnn(Cc4nc(-c5cccc(C)c5)oc4C)c3C)n2)c1	–
CN(C)CC1(O)CCCN(Cc2ccccc2OCC(=O)O)CC1 (configuration not stated)	–
COCC(=O)N1CC[C@@H](OCc2ccccn2)[C@@H](Cc2ccccc2)C1	–
CN(Cc1ccccc1)C1CCN(C(=O)c2ccncc2)C(C(=O)O)C1 (configuration not stated)	–
CC(=O)Nc1ccc2c(c1)CCC(=O)N2CC(C)C	–
C[C@H]1CN([C@@H](C)CO)S(=O)(=O)c2ccc(C#CC(C)(C)O)cc2O[C@H]1CN(C)Cc1ccc(F)cc1	–
CS(=O)(=O)N1CCC2(CCCN2c2nncs2)CC1	–
CCS(=O)(=O)N1CCc2nnc(CN(C)C(C)C)n2CC1	–
O=C(c1ccn[nH]1)N1CCC2(CC(=O)N(c3ccc(F)cc3)C2)C1 (configuration not stated)	-92.1
Cc1oc(-c2ccc(OC(C)C)cc2)nc1Cn1nnc(C(=O)Nc2ccc(F)cc2F)c1C	-109.6
COc1cccc(-n2cc(CN(C)Cc3cc(C(C)(C)C)n[nH]3)cn2)c1	–
CCOc1ccc(-c2nc3c(s2)CN(S(=O)(=O)c2ccc(F)cc2F)CC3)cc1	–
CCOC(=O)Cc1ccc(NC(=O)Nc2ccc(-c3nc(-c4ccc(C)cc4C)co3)cc2)cc1	–
CC(=O)Oc1cc2c(c(C)c1OC(C)=O)CC=C1[C@@]2(C)CC[C@@]2(C)C3C[C@](C)(C(=O)O)CC[C@]3(C)CC[C@]12C (some centres not stated)	-81
O=C(Cc1ccccc1)N1CCC2(CC1)CN(c1ncccn1)CC21CCNC1=O (configuration not stated)	–
O=C(CN1CCCCC1)Nc1nc(-c2ccccc2)cs1	–
COC(=O)[C@@H]1C[C@H](NC(=O)Nc2cccc(Oc3ccccc3)c2)CN1C	–
CN1C(=O)c2cc(NC(=O)c3ccc(C(F)(F)F)cc3)ccc2OC[C@H]2O[C@@H](CC(=O)NCc3ccc4c(c3)OCO4)CC[C@H]21	–
COc1ccc(-c2nc(C)c(CCNS(=O)(=O)c3ccc(-c4ccccc4)cc3)s2)cc1OC	-118
Cc1ccc2[nH]c(=O)c(-c3nc(-c4ccc5c(c4)OCO5)no3)c(O)c2c1	–
COc1cc(OC)c(NC(=O)Cn2ncc3c(N4CCCCC4)ncnc32)cc1Cl	–
COc1ccc(OC)c(NC(=O)N2CCC3(CC2)Nc2ccccc2-n2cccc23)c1	–
Cc1cc(Br)ccc1NC(=O)Cn1ncc2c(N3CCC(C)CC3)ncnc21	–
CCC(C)NC(=O)c1nc(Nc2cccc(C)c2)c2ccccc2n1 (configuration not stated)	–
Cc1cccc(SC2CCN(Cc3c(CO)cnc(C)c3O)CC2)c1	–
SMILES	Tgondii IFNg
COc1cccc(-c2cc(C(F)(F)F)n3ncc(C(=O)Nc4cc(C)on4)c3n2)c1	–
CN(Cc1coc2ccccc2c1=O)CC1CC(=O)N(C2CCCC2)C1 (configuration not stated)	–
Cc1nc(-c2cccc(F)c2)sc1CCNC(=O)c1cccc(C(F)(F)F)c1	–
CCN1c2cc(C)ccc2-n2cccc2C12CCN(C(=O)Nc1ccc(Cl)cc1)CC2	–
O=C(Nc1nc(-c2ccccc2)cs1)C1CCCN1C(=O)OCc1ccccc1 (configuration not stated)	–
CCCS(=O)(=O)N1CCO[C@H]2[C@@H](Oc3cccnc3)CC[C@H]21	–
CCN1C(=O)CCc2cc(NS(=O)(=O)c3cccc(C)c3)ccc21	–
